This note sets out measurements from PubChem BioAssay.

For the test, the target named is Alpha-bungarotoxin (Bungarus multicinctus) (UniProt P60615). The test is described as follows: alpha-bungarotoxin binders on microarray, profiling panel, artefact control for SMM control protein annotation, biochemical, small-molecule microarray, Alexa647 label, 635/667 nm fluorescence (AID 1117). Particulars: alpha-BTX-A647 binding fluorescence, higher = more signal.
Sequence of Alpha-bungarotoxin (Bungarus multicinctus) (P60615 whole entry, looked up): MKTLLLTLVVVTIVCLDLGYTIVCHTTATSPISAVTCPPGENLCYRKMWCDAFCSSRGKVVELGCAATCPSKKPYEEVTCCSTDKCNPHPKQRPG
`O=C1[C@H]2C=C(I)[C@H](C[C@@H]2OCCOCCO)[C@@]12CO2` had a composite z-score of -0.0432.

In turn, `C#Cc1cc2ccccc2oc1=O` came in with a composite z-score of -1.65.

`O=C(Cc1ccccc1)[C@H]1C2C=CCCC(c3ccccc3)=C2CN1Cc1ccccc1` (some centres not stated) gave a composite z-score of -0.0051.

As to `O=C1O[C@@H](c2ccccc2)[C@@H](c2ccccc2)N2[C@@H](c3ccc(OCCO)cc3)[C@]3(C(=O)Nc4ccc(C#CC5=CCCCC5)cc43)[C@@H](C(=O)NC[C@H](O)c3ccccc3)[C@H]12`, the composite z-score was determined as 0.608.

In the case of `COc1cc2c(cc1O)C(C1CC1)N(Cc1cccc(OC(F)(F)F)c1)CC2` (configuration not stated), the composite z-score is -0.41.

With `[N-]=[N+]=NCc1ccccc1[C@@H]1OC(c2ccc(OCCCO)cc2)=N[C@]1(CCS(=O)(=O)c1ccccc1)C(=O)O`, the composite z-score came to 1.17.

For the compound `[N-]=[N+]=NCc1ccccc1[C@H]1OC(c2ccc(OCCCO)cc2)=N[C@@]1(Cc1ccccc1N=[N+]=[N-])C(=O)NCC(O)CO` (some centres not stated), the composite z-score was 1.08.

For `COCCOC(=O)N1C(=O)[C@@]2(c3ccccc31)[C@H](C(=O)NC[C@H](O)c1ccccc1)[C@H]1C(=O)O[C@H](c3ccccc3)[C@H](c3ccccc3)N1[C@@H]2c1ccc(O)cc1`, the composite z-score came out at 1.78.

For `O=C1OCCC/C=C\[C@H]2OC34C=CCN(c5ccc6ccccc6c5)C(=O)[C@H]3N(CCO)C(=O)[C@@H]4C12` (some centres not stated), the composite z-score was -1.95.

Take `CCOC(=O)C[C@H]1[C@H](OC(=O)Cc2ccc3c(c2)OCO3)[C@@H](NC(=O)c2ccc3ccccc3n2)c2cc(OCCCO)ccc2N1C(=O)c1ccc2ccccc2n1`: the composite z-score amounted to 0.406.

As for `CC[C@@H]1C=C(C(=O)O)[C@H](c2ccccc2)N1S(=O)(=O)c1ccc(C)cc1`, the composite z-score came out at 1.39.

The compound `CC(C)N1C(=O)C[C@@](C(=O)O)(c2ccc([N+](=O)[O-])cc2)[C@H]1c1ccc(CO)cc1` came in with a composite z-score of -0.315.
